In the antibiotic and cytotoxicity screens of Wong et al. (2023) one finds cytotoxicity call data, which are given here for 64 compounds.

In all, about 39,000 compounds went through this assay and about 1,500 (3.8%) were called active. The full list was thinned out, with actives kept by preference.

The test system of this assay is HSkMC (human skeletal muscle cells). Briefly: cytotoxicity call (relative viability < 0.9). As to conditions: 10 µM.
With `COc1ccc(NC(=O)N(C)C[C@@H]2Oc3c(NC(=O)C4CCOCC4)cccc3C(=O)N([C@@H](C)CO)C[C@@H]2C)cc1`, the cytotoxicity call is “inactive”.

Take `CON=C1CC2(CC3CC(CC=C(C)CC(C)C=CC=C4COC5C(O)C(C)=CC(C(=O)O3)C45O)O2)OC(C(C)=CC(C)C)C1C` (centres undefined): the cytotoxicity call was “active”.

In the case of `Cc1ccc(S(=O)(=O)Nc2cccc3c2O[C@H](CN(C)C(=O)Nc2cccc4ccccc24)[C@@H](C)CN([C@@H](C)CO)C3=O)cc1`, the cytotoxicity call was “active”.

As for `Cc1noc(C)c1NC(=O)N(C)C[C@@H]1Oc2ccc(NC(=O)NC(C)C)cc2CC(=O)N([C@H](C)CO)C[C@H]1C`, the cytotoxicity call is “inactive”.

With `CC(/C=C/C(=O)NO)=C\c1ccccc1OC[C@@H]1[C@H]2C[C@H]3c4[nH]c5ccccc5c4CCN3C[C@@H]2CC[C@@H]1O`, the cytotoxicity call is “inactive”.

With `CC(C)NC(=O)N1Cc2cc(C(=O)NC3CCCCC3)nc(-c3cccc(-c4cccnc4)c3)c2[C@H]1CCO`, the cytotoxicity call was “active”.

As to `O=C1CN(S(=O)(=O)Cc2ccccc2)C[C@@H]2[C@@H](c3ccc(C#Cc4ccc(F)cc4)cc3)[C@@H](CO)N12`, the cytotoxicity call is “active”.

Take `C[C@H]1CN([C@@H](C)CO)C(=O)c2cc(NC(=O)CCCN(C)C)ccc2O[C@@H]1CN(C)Cc1ccc(Oc2ccccc2)cc1`: the cytotoxicity call is “inactive”.

For the compound `O=C(C[C@@H]1CC=CC[C@H](NC(=O)OCC2c3ccccc3-c3ccccc32)C(=O)OC[C@H](Cc2ccccc2)NC1=O)N[C@@H](CO)Cc1ccccc1`, the cytotoxicity call is “inactive”.

As for `C[C@@H]1CN([C@@H](C)CO)C(=O)c2cccc(NC(=O)Nc3ccc(C(F)(F)F)cc3)c2O[C@@H]1CN(C)CC1CCCCC1`, the cytotoxicity call is “inactive”.

With `COc1ccc(S(=O)(=O)N(C)C[C@@H]2Oc3ccc(NC(=O)NC(C)C)cc3CC(=O)N([C@H](C)CO)C[C@@H]2C)cc1`, the cytotoxicity call was “inactive”.

Take `COc1ccc(CN(C)C[C@H]2OCCCC[C@@H](C)Oc3ccc(NS(=O)(=O)c4ccc(OC)cc4)cc3C(=O)N([C@@H](C)CO)C[C@@H]2C)cc1`: the cytotoxicity call was “inactive”.

Turning to `COc1cccc(C#Cc2ccc([C@@H]3[C@H](CO)N4C(=O)CN(S(=O)(=O)c5ccccc5C)C[C@@H]34)cc2)c1`, the cytotoxicity call was “inactive”.

For `COc1ccc(S(=O)(=O)N2C[C@H](O)COC[C@@H]3O[C@@H](CC(=O)NCCCN(C)C)CC[C@H]32)cc1`, the cytotoxicity call is “inactive”.

For `Cc1noc(C)c1S(=O)(=O)Nc1ccc2c(c1)C(=O)N([C@@H](C)CO)C[C@H](C)[C@@H](CN(C)Cc1ccc(Oc3ccccc3)cc1)O2`, the cytotoxicity call was “inactive”.

With `CC(=CCO)CCC(C)CCCC(C)CCCC(C)C` (centres undefined), the cytotoxicity call is “active”.

On to `COc1ccc(NC(=O)Nc2ccc3c(c2)C(=O)N([C@@H](C)CO)C[C@H](C)[C@H](CN(C)Cc2ccc(C(F)(F)F)cc2)OCCCC[C@H](C)O3)cc1`, for which the cytotoxicity call is “inactive”.

As for `Cc1ccc(S(=O)(=O)N2C[C@H](O)COC[C@H]3O[C@@H](CC(=O)N[C@@H]4CCN(Cc5ccccc5)C4)CC[C@@H]32)cc1`, the cytotoxicity call was “inactive”.

For `C[C@@H]1CN([C@@H](C)CO)C(=O)c2cccc(NC(=O)c3nc4ccccc4s3)c2O[C@H]1CN(C)Cc1ccc(C(F)(F)F)cc1`, the cytotoxicity call was “inactive”.

For the compound `COc1ccccc1C(=O)Nc1ccc2c(c1)C(=O)N(C)[C@@H]1CC[C@H](CC(=O)NCc3ccc(Cl)c(Cl)c3)O[C@@H]1CO2`, the cytotoxicity call is “inactive”.

`Cc1noc(C)c1S(=O)(=O)N(C)C[C@H]1Oc2ccc(NC(=O)Cc3ccccc3)cc2CC(=O)N([C@@H](C)CO)C[C@H]1C`: the cytotoxicity call is “inactive”.

`C[C@@H]1CN([C@@H](C)CO)C(=O)Cc2cc(NC(=O)NC3CCCCC3)ccc2O[C@H]1CN(C)Cc1ccc(C(=O)Nc2ccccc2N)cc1`: the cytotoxicity call is “inactive”.

Regarding `C[C@H]1CCCCO[C@@H](CN(C)C(=O)C2CCCCC2)[C@@H](C)CN([C@@H](C)CO)C(=O)c2cc(NC(=O)c3ccccc3)ccc2O1`, the cytotoxicity call is “inactive”.

As to `Cc1nnn2c1COC[C@H](CNCC(C)C)C2`, the cytotoxicity call was “inactive”.

Take `COc1ccc(S(=O)(=O)Nc2ccc3c(c2)C(=O)N([C@H](C)CO)C[C@H](C)[C@H](CN(C)C(=O)Nc2c(C)noc2C)OCCCC[C@H](C)O3)cc1`: the cytotoxicity call was “inactive”.

Regarding `C[C@@H]1CN([C@@H](C)CO)C(=O)c2cccc(NC(=O)Nc3ccc(F)cc3)c2O[C@@H]1CN(C)Cc1ccc(C(F)(F)F)cc1`, the cytotoxicity call was “inactive”.

Consider `C[C@H]1CN([C@@H](C)CO)C(=O)c2cccc(NC(=O)Nc3ccc(C(F)(F)F)cc3)c2O[C@H]1CN(C)Cc1ccccc1`, for which the cytotoxicity call was “inactive”.

In the case of `C[C@H]1CN([C@@H](C)CO)C(=O)Cc2cc(NC(=O)Nc3ccc(C(F)(F)F)cc3)ccc2O[C@H]1CN(C)Cc1ccc(C(=O)O)cc1`, the cytotoxicity call is “inactive”.

Regarding `Cc1noc(C)c1NC(=O)Nc1ccc2c(c1)CC(=O)N([C@H](C)CO)C[C@H](C)[C@H](CN(C)C(=O)NC(C)C)O2`, the cytotoxicity call was “inactive”.

For the compound `C[C@H](CO)N1C[C@H](C)[C@@H](CN(C)Cc2ccc(C(F)(F)F)cc2)Oc2ccc(NC(=O)CCC(F)(F)F)cc2C1=O`, the cytotoxicity call is “inactive”.

On to `C[C@H](CO)N1C[C@H](C)[C@H](CN(C)Cc2ccc(C(F)(F)F)cc2)Oc2c(NC(=O)Nc3ccc4c(c3)OCO4)cccc2C1=O`, for which the cytotoxicity call is “inactive”.

As for `CC(C)NC(=O)Nc1ccc2c(c1)C(=O)N([C@@H](C)CO)C[C@@H](C)[C@H](CN(C)S(=O)(=O)c1cn(C)cn1)O2`, the cytotoxicity call is “inactive”.

Turning to `COc1cc(OC)cc(C(=O)Nc2nc(-c3ccc4c(c3)CCN4C(=O)CN3CCOCC3)cs2)c1`, the cytotoxicity call is “inactive”.

As for `COc1cccc(S(=O)(=O)Nc2ccc3c(c2)[C@H]2C[C@@H](CC(=O)NCCc4ccccc4)O[C@H](CO)[C@H]2O3)c1`, the cytotoxicity call is “active”.

Regarding `COc1ccc(CN(C)C[C@@H]2OCCCC[C@@H](C)Oc3ccc(NC(=O)c4ccncc4)cc3C(=O)N([C@H](C)CO)C[C@H]2C)cc1`, the cytotoxicity call is “inactive”.

With `Cc1cccc(CN(C)C[C@@H]2Oc3ncc(-c4cccc(C(F)(F)F)c4)cc3C(=O)N([C@H](C)CO)C[C@@H]2C)c1`, the cytotoxicity call was “inactive”.

`Cc1ccc(S(=O)(=O)N(C)C[C@H]2Oc3ccc(NS(=O)(=O)c4ccc(F)cc4)cc3CC(=O)N([C@H](C)CO)C[C@H]2C)cc1`: the cytotoxicity call is “inactive”.

In the case of `COc1ccc(CN(C)C[C@@H]2OCCCC[C@H](C)Oc3ccc(NC(=O)C4CCCCC4)cc3C(=O)N([C@@H](C)CO)C[C@H]2C)cc1`, the cytotoxicity call was “inactive”.

`Cc1noc(C)c1NC(=O)Nc1ccc2c(c1)C(=O)N([C@@H](C)CO)C[C@H](C)[C@H](CN(C)C(=O)Nc1ccc(C(F)(F)F)cc1)O2`: the cytotoxicity call is “inactive”.

As to `C[C@H]1CN([C@@H](C)CO)C(=O)c2cccc(NC(=O)Nc3ccccc3)c2O[C@H]1CN(C)Cc1ccc(-c2ccccc2)cc1`, the cytotoxicity call is “inactive”.

As to `C[C@@H]1CCCCO[C@H](CN(C)Cc2ccc(C(F)(F)F)cc2)[C@@H](C)CN([C@@H](C)CO)C(=O)c2cc(NC(=O)Nc3ccc4c(c3)OCO4)ccc2O1`, the cytotoxicity call was “active”.

On to `COc1ccc(S(=O)(=O)N(C)C[C@H]2Oc3ccc(NC(=O)Nc4c(C)noc4C)cc3C(=O)N([C@@H](C)CO)C[C@H]2C)cc1`, for which the cytotoxicity call was “inactive”.

With `COCCOC(=O)N1C(=O)[C@@]2(c3cc(C#CC4(O)CCCCCC4)ccc31)[C@H](C(=O)N1CCCCCCC1)[C@H]1C(=O)O[C@H](c3ccccc3)[C@H](c3ccccc3)N1[C@@H]2c1ccc(OCCO)cc1`, the cytotoxicity call is “inactive”.

Turning to `C[C@H](CO)N1C[C@H](C)[C@H](CN(C)CC2CC2)OCCCC[C@H](C)Oc2ccc(NC(=O)Nc3cccc4ccccc34)cc2C1=O`, the cytotoxicity call was “inactive”.

For the compound `CC(C)(C)[S@@](=O)N1Cc2cc(C(=O)NCc3ccccc3F)nc(-c3cccc(-c4cccnc4)c3)c2[C@H]1CCO`, the cytotoxicity call was “inactive”.

Turning to `Nc1cc(=O)[nH]c(=O)n1-c1ccc(Cl)cc1`, the cytotoxicity call is “inactive”.

Regarding `C[C@H]1CN([C@@H](C)CO)C(=O)c2cc(NC(=O)CCCCCC(=O)Nc3ccccc3N)ccc2O[C@@H]1CN(C)S(C)(=O)=O`, the cytotoxicity call was “inactive”.

As for `Cc1ccc(S(=O)(=O)N2C[C@@H](O)COC[C@H]3O[C@@H](CC(=O)N[C@@H]4CCN(Cc5ccccc5)C4)CC[C@@H]32)cc1`, the cytotoxicity call is “inactive”.

`C[C@H](CO)N1C[C@H](C)[C@@H](CN(C)S(C)(=O)=O)OCCCC[C@H](C)Oc2ccc(NS(=O)(=O)c3cn(C)cn3)cc2C1=O`: the cytotoxicity call was “inactive”.

In the case of `C=CCC[C@@H](Cc1ccc(F)cc1)C(=O)OC[C@@H](Cc1c[nH]c2ccccc12)NC(=O)[C@@H](CC=C)CC(=O)N(CCO)Cc1ccccc1`, the cytotoxicity call was “active”.

With `N=c1ccn2c(n1)O[C@H]1[C@H](O)[C@@H](CO)O[C@H]12`, the cytotoxicity call was “active”.

`C[C@H]1CCCCO[C@H](CN(C)Cc2ccncc2)[C@@H](C)CN([C@@H](C)CO)C(=O)c2cc(NC(=O)CCC(F)(F)F)ccc2O1`: the cytotoxicity call is “inactive”.

In the case of `COc1ccc(C[C@H](N)C(=O)N[C@H]2[C@@H](O)[C@@H](n3cnc4c(N(C)C)ncnc43)O[C@@H]2CO)cc1`, the cytotoxicity call is “active”.

In the case of `C[C@H]1CCCCO[C@H](CN(C)C(=O)C2CCCCC2)[C@@H](C)CN([C@@H](C)CO)C(=O)c2cc(NS(=O)(=O)c3cccs3)ccc2O1`, the cytotoxicity call is “inactive”.

As for `C[C@@H]1CN([C@H](C)CO)C(=O)Cc2cc(NC(=O)Nc3ccccc3)ccc2O[C@H]1CN(C)S(=O)(=O)c1cn(C)cn1`, the cytotoxicity call is “inactive”.

`CCOC(=O)c1c(CN2CCN(CCOCCO)CC2)n(-c2ccccc2)c2cc(Br)c(O)cc12`: the cytotoxicity call is “inactive”.

As for `O=C(C[C@@H]1CC=CC[C@H](NC(=O)OCC2c3ccccc3-c3ccccc32)C(=O)O[C@H](c2ccccc2)CNC1=O)N[C@H](CO)Cc1ccccc1`, the cytotoxicity call is “active”.

As for `N[C@@H](CC(=O)Nc1ccc(Cl)cc1)C(=O)O`, the cytotoxicity call was “inactive”.

As to `C[C@@H]1CN([C@H](C)CO)C(=O)c2cc(NC(=O)Cc3cn(C)c4ccccc34)ccc2O[C@@H]1CN(C)Cc1ccc(C(F)(F)F)cc1`, the cytotoxicity call is “active”.

For the compound `O=c1n(-c2ccc(F)cc2)nc2n1CCCN2`, the cytotoxicity call was “inactive”.

As for `C[C@@H]1CCCCO[C@@H](CN(C)C(=O)c2ccccc2)[C@@H](C)CN([C@@H](C)CO)C(=O)c2cc(NC(=O)CCC(F)(F)F)ccc2O1`, the cytotoxicity call was “inactive”.

In the case of `C[C@H](O)c1nc(=O)c2ccccc2[nH]1`, the cytotoxicity call was “inactive”.

As for `COc1ccc(COCC23Oc4ccccc4[C@H]([C@H]2CO)n2c(c4ccccc4c(-c4ccccc4)c2=O)N3C)cc1`, the cytotoxicity call is “inactive”.

With `NC[C@H]1CC[C@H](C(=O)O)CC1`, the cytotoxicity call was “inactive”.
